Inconclusive results are not listed. Where a call stands in place of a potency, no number is given. Activity calls are given as the source filed them. Unless noted, calls follow the shape of the dose curve; as a rule, active = well fitted curve in the direction sought with a large enough effect; inconclusive = small, poorly fitted or top-dose-only effect, or another doubt; inactive = no such curve, though single readings can be large; an effect the other way counts as inactive or inconclusive.
Tests used:
[1] = NS1 protein of Zika virus - qHTS assay to identify small molecule inhibitors in human HEK 293 cells (AID 1347053); also: series mostly up to about 46 µM; nearly all actives have a fitted effect of over 55% in size
Procedure, shortened: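 In this cell-based screen, HEK 293 cultures received compound for one hour before Zika MR766 at MOI = 0.5. NS1 was quantified 24 hours later by TR-FRET, normalized to virus-free wells and infected wells.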

[2] = qHTS for Inhibitors of the Functional Ribonucleoprotein Complex (vRNP) of Lassa (LASV) Arenavirus: LASV Primary Screen - GLuc reporter signal (AID 1347082; calls by dose curve; tested in HEK293 reporter line; also: series mostly up to about 57 µM; nearly all actives have a fitted effect of over 60% in size)
[3] = qHTS for Inhibitors of the Functional Ribonucleoprotein Complex (vRNP) of Lassa (LASV) Arenavirus: Viability assay - alamar blue signal for LASV Primary Screen (AID 1347083; calls by dose curve; tested in HEK293 reporter line; also: series mostly up to about 57 µM; nearly all actives have a fitted effect of over 80% in size)
[4] = qHTS for Inhibitors of the Functional Ribonucleoprotein Complex (vRNP) of Lymphocytic Choriomeningitis Arenaviruses (LCMV): Viability assay - alamar blue signal for LCMV Primary Screen (AID 1347085; calls by dose curve; tested in HEK293 reporter line; also: series mostly up to about 57 µM; nearly all actives have a fitted effect of over 80% in size)
[5] = target: Nucleoprotein (Lymphocytic choriomeningitis virus (strain Armstrong)) (UniProt P09992); assay: qHTS for Inhibitors of the Functional Ribonucleoprotein Complex (vRNP) of Lymphocytic Choriomeningitis Arenaviruses (LCMV): LCMV Primary Screen - GLuc reporter signal (AID 1347086; calls by dose curve; also: series mostly up to about 57 µM; nearly all actives have a fitted effect of over 70% in size)
Nucleoprotein (Lymphocytic choriomeningitis virus (strain Armstrong)), sequence (P09992 whole entry, looked up): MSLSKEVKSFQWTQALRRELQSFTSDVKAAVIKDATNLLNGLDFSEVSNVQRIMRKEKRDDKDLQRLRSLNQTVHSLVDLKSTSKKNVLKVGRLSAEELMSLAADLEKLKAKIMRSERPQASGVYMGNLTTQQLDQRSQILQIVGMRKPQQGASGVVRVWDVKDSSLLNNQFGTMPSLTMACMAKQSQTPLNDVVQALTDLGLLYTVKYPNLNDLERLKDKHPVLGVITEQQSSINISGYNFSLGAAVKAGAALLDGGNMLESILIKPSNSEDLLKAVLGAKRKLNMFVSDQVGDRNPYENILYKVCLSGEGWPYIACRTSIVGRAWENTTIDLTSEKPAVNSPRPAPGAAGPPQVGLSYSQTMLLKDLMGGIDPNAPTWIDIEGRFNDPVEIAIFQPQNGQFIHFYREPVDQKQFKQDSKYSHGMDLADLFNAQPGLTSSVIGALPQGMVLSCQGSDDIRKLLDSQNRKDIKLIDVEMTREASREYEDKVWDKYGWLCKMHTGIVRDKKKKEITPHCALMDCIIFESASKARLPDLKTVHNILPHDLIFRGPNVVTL

[6] = qHTS of pediatric cancer cell lines to identify multiple opportunities for drug repurposing: Primary screen for TC32 cells (AID 1347089); also: nearly all actives have a fitted effect of over 60% in size
Procedure, shortened: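 Measured quantity: luminescence from CellTiter-Glo, reflecting metabolically active TC32 cells following 48 h of compound. Curves came straight from multi-point titrations, with 8 or 11 points in primary and 11 in confirmatory screening.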

[7] = qHTS of pediatric cancer cell lines to identify multiple opportunities for drug repurposing: Primary screen for DAOY cells (AID 1347090); also: series mostly up to about 46 µM; nearly all actives have a fitted effect of over 55% in size
Procedure, shortened: (§1)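 Cell viability, CellTiter-Glo luminescence; 500-1,000 cells/well, 8- or 11-point titration, 48 h compound exposure at 37 degrees C, 5% CO2. Controls: DMSO neutral, bortezomib 2.3 µM final as positive.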

[8] = qHTS of pediatric cancer cell lines to identify multiple opportunities for drug repurposing: Primary screen for SJ-GBM2 cells (AID 1347091)
Procedure, shortened: as §1

[9] = qHTS of pediatric cancer cell lines to identify multiple opportunities for drug repurposing: Primary screen for A673 cells (AID 1347092); also: nearly all actives have a fitted effect of over 45% in size; also: potency is read from the fitted curve at half-maximal effect
Procedure, shortened: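 Cells are plated, rested 5 h, dosed by pintool, incubated 48 h, then lysed with CellTiter-Glo and read by luminescence. DMSO is the neutral control; bortezomib at 2.3 uM final is the positive control.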

[10] = qHTS of pediatric cancer cell lines to identify multiple opportunities for drug repurposing: Primary screen for BT-37 cells (AID 1347094); also: potency is read from the fitted curve at half-maximal effect
Procedure, shortened: (§2)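 Phenotypic viability qHTS, 48 h compound exposure, CellTiter-Glo luminescence read-out; multi-concentration dosing so that potency and efficacy derive directly from the primary screen's curves.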

[11] = qHTS of pediatric cancer cell lines to identify multiple opportunities for drug repurposing: Primary screen for NB-EBc1 cells (AID 1347095)
Procedure, shortened: as §2

[12] = qHTS of pediatric cancer cell lines to identify multiple opportunities for drug repurposing: Primary screen for U-2 OS cells (AID 1347096); also: nearly all actives have a fitted effect of over 50% in size
Procedure, shortened: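 Cells (500-1,000/well) rested 5 h, then received compounds for 48 h; metabolically active cells were measured by CellTiter-Glo luminescence. Final concentrations spanned up to 46 µM (MIPE, 11-point) or 0.59 nM-46 µM (NPC, 8-point) in primary screens, 11-point in follow-ups.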

[13] = qHTS of pediatric cancer cell lines to identify multiple opportunities for drug repurposing: Primary screen for Saos-2 cells (AID 1347097); also: nearly all actives have a fitted effect of over 40% in size
Procedure, shortened: as §2

[14] = qHTS of pediatric cancer cell lines to identify multiple opportunities for drug repurposing: Primary screen for SK-N-MC cells (AID 1347093); also: series mostly up to about 46 µM
Procedure, shortened: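 Metabolically active cells were quantified by ATP-dependent luminescence (CellTiter-Glo, 15 min at room temperature) following 48 h treatment. Cells had been plated at 500-1,000 per well and settled for 5 h beforehand.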

| SMILES | Potency [1] | Potency [2] | Potency [3] | Potency [4] | Potency [5] | Potency [6] | Potency [7] | Potency [8] | Potency [9] | Potency [10] | Potency [11] | Potency [12] | Potency [13] | Potency [14] |
| --- | --- | --- | --- | --- | --- | --- | --- | --- | --- | --- | --- | --- | --- | --- |
| CCC1(CC)C(=O)NC(=O)NC1=O | inactive | inactive | inactive | inactive | inactive | inactive | inactive | inactive | inactive | inactive | inactive | inactive | – | – |
| C[C@@H]1CC[C@H]2[C@@H](C)C(=O)O[C@@H]3O[C@@]4(C)CC[C@@H]1[C@]32OO4 | inactive | inactive | inactive | inactive | inactive | inactive | inactive | inactive | inactive | inactive | inactive | inactive | – | – |
| CCC(=O)O[C@H]1CC[C@H]2[C@@H]3CCC4=CC(=O)CC[C@]4(C)[C@H]3CC[C@]12C | inactive | inactive | inactive | inactive | inactive | inactive | inactive | inactive | inactive | – | inactive | inactive | inactive | – |
| C=CC[C@]1(O)CC[C@H]2[C@@H]3CCC4=CC(=O)CCC4=C3C=C[C@@]21C | inactive | inactive | inactive | inactive | inactive | inactive | inactive | inactive | inactive | – | inactive | inactive | inactive | – |
| CC(Cc1ccc2c(c1)OCO2)NO (stereo not given) | inactive | inactive | inactive | inactive | inactive | inactive | inactive | inactive | inactive | – | inactive | inactive | inactive | inactive |
| O=C1CN2CCOC2(c2ccccc2Cl)c2cc(Cl)ccc2N1 (stereo not given) | inactive | inactive | inactive | inactive | inactive | inactive | inactive | inactive | inactive | – | inactive | inactive | inactive | inactive |
| CCOC(=O)C(c1c(O)c2ccccc2oc1=O)c1c(O)c2ccccc2oc1=O | inactive | inactive | inactive | inactive | inactive | inactive | inactive | inactive | inactive | – | inactive | inactive | inactive | – |
| CCN(CC)Cc1nccn1-c1ccc([N+](=O)[O-])cc1C(=O)c1ccccc1Cl | inactive | inactive | inactive | inactive | inactive | inactive | inactive | inactive | inactive | inactive | inactive | inactive | inactive | – |
| CC(Cc1ccccc1)NCc1ccccc1Cl (stereo not given) | inactive | inactive | inactive | inactive | inactive | inactive | inactive | inactive | – | inactive | inactive | – | – | – |
| O=C1NCN(c2ccccc2)C12CCN(CCCOc1ccc(F)cc1)CC2 | inactive | inactive | inactive | inactive | inactive | inactive | inactive | – | inactive | 17.4 µM (active) | inactive | inactive | – | inactive |
| C[N+](C)(C)CCOC(=O)C(O)(c1ccccc1)c1ccccc1 | inactive | inactive | inactive | inactive | inactive | inactive | inactive | inactive | inactive | – | inactive | inactive | inactive | inactive |
| CN(C)CCc1c[nH]c2cccc(O)c12 | inactive | inactive | inactive | inactive | inactive | inactive | inactive | inactive | – | inactive | inactive | inactive | inactive | – |
| CCCN(CCC)CCc1c[nH]c2ccccc12 | inactive | inactive | inactive | inactive | inactive | inactive | inactive | inactive | – | inactive | inactive | inactive | – | – |
| CN1C(=O)CN=C(c2ccccc2)c2cc(Cl)ccc21 | inactive | inactive | inactive | inactive | inactive | inactive | inactive | inactive | – | – | inactive | inactive | inactive | inactive |
| CC1COC2(c3ccccc3Cl)c3cc(Cl)ccc3NC(=O)CN12 (stereo not given) | inactive | inactive | inactive | inactive | inactive | inactive | inactive | – | inactive | – | inactive | inactive | inactive | inactive |
| CC[C@H]1C[C@H]2[C@@H]3CCC4=CC(=O)CC[C@@H]4[C@H]3CC[C@]2(C)[C@H]1O | inactive | inactive | inactive | inactive | inactive | inactive | inactive | inactive | inactive | inactive | inactive | inactive | inactive | – |
| O=C(O)Cc1ccccc1 | inactive | inactive | inactive | inactive | inactive | inactive | inactive | inactive | inactive | – | inactive | inactive | inactive | – |
| CN(C)CCc1c[nH]c2ccccc12 | inactive | inactive | inactive | inactive | inactive | inactive | inactive | inactive | inactive | – | inactive | inactive | inactive | inactive |
| CC(Cc1ccccc1)NCCCCl (stereo not given) | inactive | inactive | inactive | inactive | inactive | inactive | inactive | inactive | inactive | – | inactive | inactive | inactive | inactive |
| CCc1ccc(C2CCNCC2)cc1 | inactive | inactive | inactive | inactive | inactive | inactive | inactive | inactive | inactive | – | inactive | inactive | inactive | inactive |
| NC1(c2ccccc2)CCCCC1 | inactive | inactive | inactive | inactive | inactive | inactive | inactive | inactive | 30.3 µM (active) | inactive | inactive | inactive | inactive | – |
| O=C(N[C@@H]1N=C(c2ccccc2F)c2cccc3c2N(CC3)C1=O)c1cc2ccccc2[nH]1 | inactive | inactive | – | inactive | inactive | inactive | – | inactive | – | – | inactive | inactive | – | – |
| CC(C)=CCN1CC[C@@]2(C)c3cc(O)ccc3C[C@@H]1[C@@H]2C | inactive | inactive | inactive | inactive | inactive | inactive | inactive | – | – | – | inactive | inactive | – | – |
